Measured values published in the supplement of paper PMC10849652.
The full data set covers some 7,900 targets. This sample favours those with a hit. About 0.6% of all pairs of compound and target were hits.

What was measured:
Experiment in all cases: log2 fold change, soluble protein after heating vs DMSO (PISA); higher = thermal stabilisation; K562 cells, 10 uM, 30 min; active = over 0.2 and 3.5 SD of the protein, either way, in both replicates (recomputed)
erlotinib = compound: C#Cc1cccc(Nc2ncnc3cc(OCCOC)c(OCCOC)cc23)c1 [erlotinib]
Outline: (§1)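 K562 cells at 2×10^6 cells/mL were treated for 30 min with 10 μM compound, and aliquots were heated for 3 min over 48°C-58°C before pooling. Extraction used PBS with 0.5% NP-40 at 4°C, and soluble protein was the supernatant after 21,000xg for 90 min, measured by TMTpro 16plex LC-MS/MS with channel sums equalised. Thermal stability values, relative to control samples and from duplicates, are log2 fold changes.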

[1] = compound: C/C(=N\NC(=O)C1=CC(=CC=C1)S(=O)(=O)N2CCOCC2)/C3=C(C=CC(=C3)Cl)O
Outline: as §1

[2] = compound: C1=CC(=C(C=C1Cl)C2=NC3=NC=CN=C3C(=N2)NC4=CC=NC=C4)F
Outline: as §1

[3] = compound: C1=CC(=CC=C1C2=NC3=C(N2)C=C(C=C3)C(=O)N)OC4=CC=C(C=C4)Cl
Outline: as §1

[4] = compound: C1=CC2=C(C=CC(=C2)/C=C\3/C(=O)NC(=NCC4=CC=CS4)S3)N=C1
Outline: as §1

[5] = compound: C1=CC2=NC=CN=C2C=C1/C=C/3\C(=O)NC(=O)S3
Outline: as §1

[6] = compound: C1=CC=C(C=C1)C2=NC(=C(N2)C3=CC=NC=C3)C4=CC(=C(C=C4)Cl)O
Outline: as §1

[7] = compound: C1=CC=C2C(=C1)C3=NNC4=CC=CC(=C43)C2=O
Outline: as §1

[8] = compound: C1CCN(C1)C(=O)NC2=CC=CC(=C2)NC3=NC=C(C(=N3)NCCC4=CN=CN4)Br
Outline: as §1

[9] = compound: C1CN(CCC1(CC2=CC=C(C=C2)Cl)N)C3=NC=NC4=C3C=CN4
Outline: as §1

ibrutinib = compound: C=CC(=O)N1CCC[C@@H](n2nc(-c3ccc(Oc4ccccc4)cc3)c3c(N)ncnc32)C1 [ibrutinib]
Outline: as §1

[10] = compound: CC(=O)c1cnc2ccc(-c3cc(Cl)c(O)c(Cl)c3)nc2c1N[C@H]1CC[C@H](CN(C)C)CC1
Outline: as §1

ralimetinib = compound: CC(C)(C)Cn1c(N)nc2ccc(-c3[nH]c(C(C)(C)C)nc3-c3ccc(F)cc3)nc21 [ralimetinib]
Outline: as §1

[11] = compound: CC(C)(O)CC(=O)NCCn1ccc2ncnc(Nc3ccc(Oc4cccc(C(F)(F)F)c4)c(Cl)c3)c21
Outline: as §1

[12] = compound: CC(C)C1=C2N=C(C=C(N2N=C1)NCC3=CC=CC=C3)NCCCCCCN
Outline: as §1

[13] = compound: CC(C)C[C@@H](C=O)NC(=O)[C@H](CC(C)C)NC(=O)[C@H](CC(C)C)NC(=O)OCc1ccccc1
Outline: as §1

[14] = compound: CC1=C(C(CC(=O)N1)C2=CC=C(C=C2)C(F)(F)F)C(=O)NC3=C(C=C4C(=C3)C=NN4)F
Outline: as §1

[15] = compound: CC1=C(C2=C(C=C1)C(=O)C3=CC=CC=C3N2CCCN)C
Outline: as §1

IRAK-1-4 Inhibitor I = compound: C1COCCN1CCN2C3=CC=CC=C3N=C2NC(=O)C4=CC(=CC=C4)[N+](=O)[O-] [IRAK-1-4 Inhibitor I]
Outline: as §1

pinometostat = compound: CC(C)N(C[C@H]1O[C@@H](n2cnc3c(N)ncnc32)[C@H](O)[C@@H]1O)[C@H]1C[C@@H](CCc2nc3cc(C(C)(C)C)ccc3[nH]2)C1 [pinometostat]
Outline: as §1

Measured: log2 fold change

ASS1 (UniProt P00966)
Chain of UniProt P00966 (P00966 whole entry, looked up): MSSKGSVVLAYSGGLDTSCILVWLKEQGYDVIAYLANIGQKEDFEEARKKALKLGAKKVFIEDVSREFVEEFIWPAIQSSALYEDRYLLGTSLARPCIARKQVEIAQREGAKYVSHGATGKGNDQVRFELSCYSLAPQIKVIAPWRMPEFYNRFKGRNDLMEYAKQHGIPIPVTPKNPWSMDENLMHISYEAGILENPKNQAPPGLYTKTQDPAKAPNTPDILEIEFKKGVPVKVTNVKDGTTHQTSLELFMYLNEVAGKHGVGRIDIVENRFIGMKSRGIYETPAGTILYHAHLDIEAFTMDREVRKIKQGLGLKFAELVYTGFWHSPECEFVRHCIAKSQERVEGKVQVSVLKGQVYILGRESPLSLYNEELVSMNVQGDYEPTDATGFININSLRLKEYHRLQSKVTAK
inactive: erlotinib 0.059 | [2] -0.05 | [3] 0.008 | [4] -0.003 | [5] 0.036 | [6] 0.012 | [7] 0.118 | [8] 0.103 | [9] -0.037 | ibrutinib 0.05 | [10] -0.155 | ralimetinib -0.022 | [11] -0.064 | [12] -0.122 | [13] 0.006 | [14] -0.071 | [15] -0.021
active: [1] 0.301

AGAP3 isoform 4 (UniProt Q96P47)
inactive: erlotinib 0.11 | [1] 0 | [2] -0.078 | [3] -0.062 | [4] 0.017 | [5] 0.183 | [6] -0.024 | [7] -0.082 | [8] -0.075 | [9] 0.127 | IRAK-1-4 Inhibitor I -0.024 | ibrutinib -0.018 | [10] -0.223 | ralimetinib 0.25 | [11] 0.009 | [12] -0.182 | [13] -0.044 | pinometostat 0.245 | [14] -0.107 | [15] -0.043

ACSL3 (UniProt O95573)
Chain of UniProt O95573 (O95573 whole entry, looked up): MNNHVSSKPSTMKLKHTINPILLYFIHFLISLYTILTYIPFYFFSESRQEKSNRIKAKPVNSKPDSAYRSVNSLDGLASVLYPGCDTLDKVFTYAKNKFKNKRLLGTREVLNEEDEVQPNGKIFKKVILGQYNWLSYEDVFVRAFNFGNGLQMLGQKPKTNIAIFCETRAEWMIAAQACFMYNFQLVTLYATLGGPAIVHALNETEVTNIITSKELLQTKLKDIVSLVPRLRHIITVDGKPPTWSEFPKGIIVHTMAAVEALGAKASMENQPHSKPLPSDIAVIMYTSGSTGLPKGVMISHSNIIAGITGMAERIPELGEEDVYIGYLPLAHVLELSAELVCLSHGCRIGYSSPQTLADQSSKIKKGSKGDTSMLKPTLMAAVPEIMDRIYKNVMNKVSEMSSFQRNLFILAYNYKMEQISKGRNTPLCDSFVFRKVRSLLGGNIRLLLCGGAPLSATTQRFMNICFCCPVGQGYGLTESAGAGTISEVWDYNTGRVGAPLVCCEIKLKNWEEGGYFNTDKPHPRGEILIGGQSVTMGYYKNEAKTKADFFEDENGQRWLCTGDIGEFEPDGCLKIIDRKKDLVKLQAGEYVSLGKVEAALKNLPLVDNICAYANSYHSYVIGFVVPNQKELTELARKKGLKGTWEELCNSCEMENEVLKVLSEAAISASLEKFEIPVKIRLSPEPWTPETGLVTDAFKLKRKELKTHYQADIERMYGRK
inactive: erlotinib -0.005 | [1] 0.055 | [2] 0.092 | [4] 0.078 | [5] 0.031 | [6] 0.06 | [7] 0.069 | [8] -0.005 | [9] 0.039 | IRAK-1-4 Inhibitor I 0 | ibrutinib -0.001 | [10] -0.035 | ralimetinib -0.009 | [11] -0.086 | [12] -0.025 | [13] -0.009 | pinometostat -0.004 | [14] 0.023 | [15] 0.035
active: [3] 0.351

ATP1B3 (UniProt P54709)
inactive: erlotinib -0.016 | [1] -0.004 | [2] -0.002 | [3] -0.019 | [4] -0.021 | [5] 0.023 | [6] 0.057 | [7] -0.052 | [8] -0.024 | [9] 0.048 | IRAK-1-4 Inhibitor I 0.025 | ibrutinib 0.043 | [10] -0.03 | ralimetinib -0.036 | [11] 0.01 | [12] 0.154 | [13] -0.008 | pinometostat -0.056 | [14] -0.012 | [15] -0.032

ACTBL2 (UniProt Q562R1)
inactive: erlotinib -0.247 | [1] -0.805 | [2] 0.093 | [3] 0.025 | [4] -0.419 | [5] -0.215 | [6] 0.047 | [7] 0.147 | ibrutinib 0 | [10] -0.156 | ralimetinib 0.351 | [11] 0.132 | [12] 0.372 | [13] 0.195 | [14] 0.406

ALKBH4 (UniProt Q9NXW9)
inactive: erlotinib 0.067 | [1] 0.084 | [2] 0.018 | [3] 0.078 | [4] 0.106 | [5] -0.129 | [6] 0.032 | [7] -0.006 | [8] -0.074 | [9] 0.091 | IRAK-1-4 Inhibitor I 0.009 | ibrutinib -0.126 | [10] -0.07 | ralimetinib 0.017 | [11] -0.12 | [12] -0.086 | [13] -0.033 | pinometostat -0.065 | [15] -0.11

ALDH9A1 (UniProt P49189)
inactive: erlotinib 0.131 | [1] 0.021 | [2] 0.035 | [3] -0.077 | [4] -0.023 | [5] 0.013 | [6] -0.103 | [7] 0.043 | [8] 0.035 | [9] 0.045 | ibrutinib -0.008 | [10] -0.024 | ralimetinib -0.077 | [11] 0 | [12] -0.27 | [13] 0.185 | [14] -0.056 | [15] -0.035

AFDN isoform 1 (UniProt P55196)
inactive: erlotinib -0.008 | [1] 0.072 | [2] 0.002 | [3] -0.003 | [4] -0.136 | [5] -0.018 | [6] -0.082 | [7] -0.005 | IRAK-1-4 Inhibitor I -0.046 | ibrutinib -0.015 | [10] -0.102 | ralimetinib -0.12 | [11] -0.048 | [12] -0.001 | [13] 0.002 | pinometostat -0.072

ATF7 isoform 6 (UniProt P17544)
inactive: erlotinib -0.011 | [1] -0.148 | [2] -0.043 | [3] 0.021 | [4] 0.032 | [5] -0.055 | [6] 0.08 | [7] 0.085 | [8] -0.004 | [9] -0.117 | IRAK-1-4 Inhibitor I -0.031 | ibrutinib 0.199 | [10] 0.183 | ralimetinib 0.089 | [11] -0.042 | [12] 0.138 | [13] -0.14 | pinometostat 0.019 | [14] -0.082 | [15] 0.22

APAF1 (UniProt O14727)
Chain of UniProt O14727 (O14727 whole entry, looked up): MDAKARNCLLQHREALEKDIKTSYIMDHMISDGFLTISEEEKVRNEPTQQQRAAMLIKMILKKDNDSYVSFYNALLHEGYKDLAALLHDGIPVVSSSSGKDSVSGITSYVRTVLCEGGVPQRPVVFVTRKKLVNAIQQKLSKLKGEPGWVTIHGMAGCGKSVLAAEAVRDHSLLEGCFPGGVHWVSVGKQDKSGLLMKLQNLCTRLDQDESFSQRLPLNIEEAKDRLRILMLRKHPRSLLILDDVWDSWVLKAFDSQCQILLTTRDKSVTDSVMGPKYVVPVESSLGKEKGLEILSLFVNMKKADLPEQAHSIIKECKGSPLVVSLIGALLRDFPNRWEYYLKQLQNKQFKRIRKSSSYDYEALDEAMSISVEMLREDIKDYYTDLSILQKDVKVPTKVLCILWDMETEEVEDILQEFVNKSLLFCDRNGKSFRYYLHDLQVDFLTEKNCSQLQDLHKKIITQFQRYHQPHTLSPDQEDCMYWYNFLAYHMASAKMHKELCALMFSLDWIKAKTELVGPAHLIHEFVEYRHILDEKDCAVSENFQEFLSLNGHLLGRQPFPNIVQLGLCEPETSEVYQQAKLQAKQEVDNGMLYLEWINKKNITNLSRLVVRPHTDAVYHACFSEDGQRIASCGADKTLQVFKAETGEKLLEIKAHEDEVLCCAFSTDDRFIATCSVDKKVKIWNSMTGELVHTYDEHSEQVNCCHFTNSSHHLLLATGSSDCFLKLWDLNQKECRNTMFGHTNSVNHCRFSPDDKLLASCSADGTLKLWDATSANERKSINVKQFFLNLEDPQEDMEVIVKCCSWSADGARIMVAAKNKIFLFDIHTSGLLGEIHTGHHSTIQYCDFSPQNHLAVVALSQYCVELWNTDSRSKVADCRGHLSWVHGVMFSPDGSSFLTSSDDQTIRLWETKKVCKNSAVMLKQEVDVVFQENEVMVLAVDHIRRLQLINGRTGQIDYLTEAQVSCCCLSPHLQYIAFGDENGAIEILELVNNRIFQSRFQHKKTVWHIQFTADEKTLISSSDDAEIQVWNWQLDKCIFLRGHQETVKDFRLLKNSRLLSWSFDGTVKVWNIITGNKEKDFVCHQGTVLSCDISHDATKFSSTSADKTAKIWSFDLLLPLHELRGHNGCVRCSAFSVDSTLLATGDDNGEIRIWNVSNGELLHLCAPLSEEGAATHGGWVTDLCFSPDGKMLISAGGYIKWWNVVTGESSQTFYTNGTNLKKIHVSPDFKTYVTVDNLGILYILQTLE
inactive: erlotinib 0.207 | [1] 0.066 | [2] -0.073 | [3] 0.141 | [4] 0.016 | [6] 0.037 | [7] 0.011 | IRAK-1-4 Inhibitor I 0.001 | [10] -0.153 | ralimetinib -0.07 | [11] -0.08 | [12] -0.156 | [13] 0.135 | pinometostat 0.066 | [14] 0.047

AUH (UniProt Q13825)
Chain of UniProt Q13825 (Q13825 whole entry, looked up): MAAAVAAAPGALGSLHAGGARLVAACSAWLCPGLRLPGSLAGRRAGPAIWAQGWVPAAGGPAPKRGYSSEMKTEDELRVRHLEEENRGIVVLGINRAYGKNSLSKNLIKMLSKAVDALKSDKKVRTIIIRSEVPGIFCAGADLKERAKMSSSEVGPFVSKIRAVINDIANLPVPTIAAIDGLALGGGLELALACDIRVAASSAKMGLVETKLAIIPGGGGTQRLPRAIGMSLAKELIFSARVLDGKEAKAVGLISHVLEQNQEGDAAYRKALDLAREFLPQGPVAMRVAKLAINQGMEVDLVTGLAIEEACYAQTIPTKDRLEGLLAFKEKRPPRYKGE
inactive: erlotinib 0.155 | [1] 0.042 | [3] -0.035 | [4] -0.122 | [5] 0.112 | [6] 0.039 | [7] 0.065 | [8] -0.028 | [9] 0.059 | IRAK-1-4 Inhibitor I -0.237 | ibrutinib 0.031 | [10] 0.036 | ralimetinib -0.003 | [12] 0.084 | [13] 0.026 | pinometostat 0.28 | [15] 0.032

AASDH (UniProt Q4L235)
inactive: erlotinib 0.113 | [2] 0.037 | [3] 0.048 | [5] 0.158 | [6] 0.003 | [8] -0.058 | [9] 0.034 | IRAK-1-4 Inhibitor I 0.037 | ibrutinib -0.308 | ralimetinib -0.011 | [11] -0.15 | [12] -0.107 | [13] -0.066 | pinometostat 0.038 | [14] -0.017 | [15] -0.184

BAIAP2 isoform 4 (UniProt Q9UQB8)
Chain of UniProt Q9UQB8 (Q9UQB8 whole entry, looked up): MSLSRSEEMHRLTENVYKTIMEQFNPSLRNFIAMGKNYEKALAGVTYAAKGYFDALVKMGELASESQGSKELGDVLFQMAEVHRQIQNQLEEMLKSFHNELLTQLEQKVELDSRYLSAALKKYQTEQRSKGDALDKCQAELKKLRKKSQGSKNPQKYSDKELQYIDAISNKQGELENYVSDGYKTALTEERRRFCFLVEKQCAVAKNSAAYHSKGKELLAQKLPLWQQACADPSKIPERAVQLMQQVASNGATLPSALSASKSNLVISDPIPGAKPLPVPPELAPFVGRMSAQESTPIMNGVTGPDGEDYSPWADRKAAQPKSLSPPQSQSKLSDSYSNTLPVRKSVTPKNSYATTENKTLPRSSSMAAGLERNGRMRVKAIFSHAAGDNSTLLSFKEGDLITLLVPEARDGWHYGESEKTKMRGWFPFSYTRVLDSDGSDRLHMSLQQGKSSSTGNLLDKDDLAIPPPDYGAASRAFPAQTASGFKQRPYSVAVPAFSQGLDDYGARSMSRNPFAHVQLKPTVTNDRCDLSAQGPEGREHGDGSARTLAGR
inactive: [8] -0.16 | [9] -0.048 | [15] 0.053

BRD2 isoform 2 (UniProt P25440)
Chain of UniProt P25440 (P25440 whole entry, looked up): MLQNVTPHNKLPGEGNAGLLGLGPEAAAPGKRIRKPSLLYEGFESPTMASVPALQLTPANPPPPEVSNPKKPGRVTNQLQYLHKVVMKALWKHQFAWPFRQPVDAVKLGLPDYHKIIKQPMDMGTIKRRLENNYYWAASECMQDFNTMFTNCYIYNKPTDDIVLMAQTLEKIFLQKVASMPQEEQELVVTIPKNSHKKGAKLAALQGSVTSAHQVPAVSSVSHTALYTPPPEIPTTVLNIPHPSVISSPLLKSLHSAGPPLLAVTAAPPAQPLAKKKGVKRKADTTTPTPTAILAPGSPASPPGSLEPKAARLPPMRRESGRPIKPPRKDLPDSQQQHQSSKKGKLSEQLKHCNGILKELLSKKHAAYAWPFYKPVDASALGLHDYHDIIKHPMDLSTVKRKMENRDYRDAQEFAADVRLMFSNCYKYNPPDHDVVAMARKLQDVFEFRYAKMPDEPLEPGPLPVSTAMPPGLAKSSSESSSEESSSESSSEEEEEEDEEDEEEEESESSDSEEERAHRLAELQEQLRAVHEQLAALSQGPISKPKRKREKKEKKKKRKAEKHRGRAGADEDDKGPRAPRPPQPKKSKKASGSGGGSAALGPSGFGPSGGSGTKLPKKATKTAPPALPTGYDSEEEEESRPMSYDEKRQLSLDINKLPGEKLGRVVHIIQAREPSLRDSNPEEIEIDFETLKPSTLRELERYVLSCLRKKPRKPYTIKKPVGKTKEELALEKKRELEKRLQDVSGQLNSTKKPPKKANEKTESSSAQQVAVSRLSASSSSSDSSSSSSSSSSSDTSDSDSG
inactive: erlotinib -0.552 | [3] 0.204 | [4] -0.073 | [5] 0.367 | [7] 0.137 | [8] -0.08 | [9] -0.002 | IRAK-1-4 Inhibitor I 0.091 | ibrutinib -0.164 | [10] -0.63 | [12] 0.042 | pinometostat 0.038 | [15] -0.117

APH1A (UniProt Q96BI3)
inactive: erlotinib 0 | [1] -0.046 | [3] 0.052 | [4] 0.073 | [5] 0.048 | [7] -0.09 | [8] -0.188 | [9] 0.071 | IRAK-1-4 Inhibitor I 0.021 | ibrutinib 0.036 | [10] -0.076 | [12] -0.047 | pinometostat -0.056 | [14] 0.028 | [15] -0.03

ADD1 isoform 4 (UniProt P35611)
inactive: [2] 0.169 | [5] -0.019 | IRAK-1-4 Inhibitor I -0.21 | ibrutinib 0.029 | [11] -0.117 | pinometostat 0.122

ARHGAP4 isoform 2 (UniProt P98171)
inactive: erlotinib 0.042 | [1] -0.338 | [3] 0.033 | [4] 0.121 | [5] -0.209 | [6] -0.016 | [7] -0.061 | [8] -0.117 | [9] 0.015 | ibrutinib 0.026 | [10] -0.051 | ralimetinib 0.161 | [12] -0.067 | [13] -0.005 | [14] -0.179 | [15] 0.062

AP2S1 (UniProt M0QZ21)
inactive: [8] -0.625 | [9] 0.21 | [15] 0.139

ADD2 isoform 9 (UniProt P35612)
inactive: [5] -0.025 | [6] 0.203 | ibrutinib -0.098 | ralimetinib 0.145 | [13] -0.103

ARMC8 isoform 6 (UniProt Q8IUR7)
Chain of UniProt Q8IUR7 (Q8IUR7 whole entry, looked up): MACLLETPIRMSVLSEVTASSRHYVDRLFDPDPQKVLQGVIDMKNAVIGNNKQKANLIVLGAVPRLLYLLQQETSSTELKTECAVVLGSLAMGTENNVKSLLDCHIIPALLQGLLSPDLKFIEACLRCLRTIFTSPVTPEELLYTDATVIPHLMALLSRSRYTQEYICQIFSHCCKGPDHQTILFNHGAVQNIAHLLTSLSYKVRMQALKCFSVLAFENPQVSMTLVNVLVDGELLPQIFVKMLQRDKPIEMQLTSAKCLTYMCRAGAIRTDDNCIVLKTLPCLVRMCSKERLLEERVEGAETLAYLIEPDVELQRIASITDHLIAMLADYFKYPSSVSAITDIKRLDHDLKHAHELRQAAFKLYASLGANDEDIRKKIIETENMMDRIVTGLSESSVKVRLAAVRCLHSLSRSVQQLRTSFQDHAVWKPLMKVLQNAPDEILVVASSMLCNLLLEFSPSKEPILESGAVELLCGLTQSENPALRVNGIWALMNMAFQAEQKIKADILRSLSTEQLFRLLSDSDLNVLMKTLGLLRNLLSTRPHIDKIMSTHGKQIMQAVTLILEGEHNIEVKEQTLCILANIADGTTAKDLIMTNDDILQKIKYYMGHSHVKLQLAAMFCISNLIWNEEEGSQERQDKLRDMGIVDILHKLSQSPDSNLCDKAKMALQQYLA
inactive: erlotinib -0.145 | [1] 0.081 | [3] -0.168 | [4] -0.075 | [5] 0.078 | [7] -0.067 | ibrutinib 0.016 | [10] 0.038 | [12] 0.053 | [14] -0.024

AUNIP isoform 2 (UniProt Q9H7T9)
inactive: erlotinib -0.023 | [1] 0.066 | [3] 0.297 | [4] 0.083 | [7] 0.027 | [8] 0.041 | [9] 0.066 | [10] -0.219 | [12] -0.134 | [15] -0.141

BRMS1 (UniProt Q9HCU9)
Chain of UniProt Q9HCU9 (Q9HCU9 whole entry, looked up): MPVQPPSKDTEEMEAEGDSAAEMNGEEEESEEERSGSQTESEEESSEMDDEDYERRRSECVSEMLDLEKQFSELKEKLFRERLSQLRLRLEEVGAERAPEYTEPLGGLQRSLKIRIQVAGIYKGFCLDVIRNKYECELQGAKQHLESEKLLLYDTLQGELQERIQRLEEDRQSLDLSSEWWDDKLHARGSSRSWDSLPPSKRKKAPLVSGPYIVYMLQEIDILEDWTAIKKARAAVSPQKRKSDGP
active: [1] -0.656
inactive: [2] 0.075 | [4] 0.09 | [7] -0.041 | [8] 0.024 | [9] 0.119 | [10] 0.055 | [11] -0.002 | [15] -0.014

ADAMTS5 (UniProt Q9UNA0)
inactive: erlotinib 0.186 | [3] -0.124 | [4] 0.171 | [5] 0.012 | [6] 0.072 | [7] 0.043 | [8] -0.06 | [9] 0.113 | IRAK-1-4 Inhibitor I 0.064 | ibrutinib 0.127 | [10] 0.036 | ralimetinib 0.141 | [12] 0.088 | [13] -0.009 | pinometostat -0.03 | [14] -0.015 | [15] 0.025
active: [1] -0.518
